Test results: PubChem BioAssay (NCATS)
Where “and” joins values, the source holds several entries; their conditions need not be identical. Equal values may be shown once. Results filed as inconclusive are left out. Calls of active or inactive are those of the source. Unless noted, calls come from the whole dose curve; as a rule, active = well fitted curve in either direction with a large enough effect (not every such curve was filed as active); inconclusive = small, poorly fitted or top-dose-only effect, or another doubt; inactive = flat fitted curve, though single readings scatter.

Columns and labels:
[1] = AP1 Signaling Pathway (AID 357); conditions: ME-180 (cervical carcinoma) AP-1-bla reporter, EGF-induced, beta-lactamase ratio, 5 h;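 note: ME-180 reporter cells stimulated with EGF at its EC50 level; % is set by controls: 0 for no effect and ±100 for the full control effect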
Outline: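 First, ME-180 AP-1-bla cells were cultured overnight at 37 °C in low-serum Opti-MEM. Next, titrated compounds with EC50 EGF were incubated 5 hours. Finally, CCF4 was added for 2.5 hours and the 460/530 nm ratio recorded.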

[2] = biological target: Cytochrome P450 1A2 (Homo sapiens) (UniProt P05177); assay: p450-cyp1a2 (AID 410; calls by dose curve; note: potency is the fitted concentration of half-maximal effect;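 for activity change, negative = inhibition: -100% = full effect of reference inhibitor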); conditions: recombinant CYP1A2, luciferin-ME demethylation, luminescence; series mostly up to 57 µM
Outline: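 Read-out is luminescence from luciferin produced by CYP1A2 demethylation of Luciferin-ME (100uM, at Km). Detection reagent stopped the 60 min NADPH-dependent reaction; signals were normalized to 57 uM furafylline.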

[3] = NFAT Signaling Pathway (AID 444); conditions: Jurkat NFAT-bla M1, carbachol, beta-lactamase ratio, 5 h;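 note: carbachol stimulus at about its EC50 of 1 µM final; % is set by controls: 0 for no effect and ±100 for the full control effect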
Outline: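 Read-out: CCF4 FRET ratio (460 nm/530 nm) after 1 h RT dye loading, used for %activity and AC50 from titration series. Cells: Jurkat NFAT-β-lactamase/M1 line, treated with compound plus 1 uM carbachol for 5 h, 37 °C.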

[4] = Cell Viability - BJ (AID 421; calls by dose curve;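 note: potency is the fitted concentration of half-maximal effect; cells exposed to compound for 40 hours at 37 °C before readout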); conditions: BJ fibroblast viability, qHTS
Outline: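 Quantitative HTS: ATP depletion in BJ cells after 40 hr compound exposure in complete culture medium, detected with CellTiter-Glo; AC50 from standard Hill fits.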

[5] = Cell Viability - Jurkat (AID 426;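 active = dose-dependent loss of cell ATP signal giving a full or clear fitted curve, ranked by lower potency value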;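 note: potency is the fitted concentration of half-maximal effect; cells exposed to compound for 40 hours at 37 °C before ATP read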); conditions: qHTS
Outline: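 Cytotoxicity was scored as loss of cellular ATP, measured by luciferase-based luminescence, in Jurkat clone E6-1 cells after 40 h compound treatment; tamoxifen and doxorubicin served as positive controls.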

[6] = Cell Viability - Hek293 (AID 427;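 active = compounds whose dose-response curve shows a full or clear partial loss of cell viability, called from curve shape rather than a numeric limit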;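 note: potency is the fitted concentration of half-maximal effect; cells exposed to compound for 40 hours at 37 °C before reading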); conditions: qHTS
Outline: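 AC50 values derive from Hill-modelled concentration-response of ATP-based luminescence, normalized between DMSO-only and 100 uM tamoxifen controls. Cells were exposed in complete culture medium for 40 hr at 37 °C before detection.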

[7] = Cell Viability - HepG2 (AID 433; calls by dose curve;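 note: potency is the fitted concentration of half-maximal effect; cells exposed to compound for 40 hours; potency for ATP loss meaning cytotoxicity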); conditions: qHTS
Outline: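 HepG2 cells, 1500 per well, treated 40 hr at 37 °C in complete medium; viability from intracellular ATP by CellTiter-Glo luminescence. Normalized to DMSO and 100 uM tamoxifen; AC50 from Hill fit of qHTS concentration-response.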

[8] = Cell Viability - MRC5 (AID 434; calls by dose curve;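 note: potency is the fitted concentration of half-maximal effect; cells exposed to compound for 40 hours at 37 °C; potency reflects cytotoxicity seen as loss of intracellular ATP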); conditions: MRC5 lung fibroblast viability, qHTS
Outline: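 AC50 values come from Hill-equation fits of intracellular ATP loss, measured by CellTiter-Glo luminescence. Normal lung fibroblasts (MRC5) had 40 hr compound treatment at 37 C, normalized between DMSO and 100 uM tamoxifen.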

[9] = Cell Viability - SK-N-SH (AID 435; calls by dose curve;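 note: potency is the fitted concentration of half-maximal effect; compound exposure lasted 40 h at 37 °C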); conditions: SK-N-SH neuroblastoma cell viability qHTS
Outline: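 SK-N-SH neuroblastoma cells (1500/well) treated 40 h at 37 °C in complete medium; viability read as cellular ATP by CellTiter-Glo luminescence. Normalized to DMSO and 100 uM tamoxifen; AC50 from Hill fits of qHTS concentration-response.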

Cytochrome P450 1A2 (Homo sapiens), sequence (P05177 whole entry, looked up): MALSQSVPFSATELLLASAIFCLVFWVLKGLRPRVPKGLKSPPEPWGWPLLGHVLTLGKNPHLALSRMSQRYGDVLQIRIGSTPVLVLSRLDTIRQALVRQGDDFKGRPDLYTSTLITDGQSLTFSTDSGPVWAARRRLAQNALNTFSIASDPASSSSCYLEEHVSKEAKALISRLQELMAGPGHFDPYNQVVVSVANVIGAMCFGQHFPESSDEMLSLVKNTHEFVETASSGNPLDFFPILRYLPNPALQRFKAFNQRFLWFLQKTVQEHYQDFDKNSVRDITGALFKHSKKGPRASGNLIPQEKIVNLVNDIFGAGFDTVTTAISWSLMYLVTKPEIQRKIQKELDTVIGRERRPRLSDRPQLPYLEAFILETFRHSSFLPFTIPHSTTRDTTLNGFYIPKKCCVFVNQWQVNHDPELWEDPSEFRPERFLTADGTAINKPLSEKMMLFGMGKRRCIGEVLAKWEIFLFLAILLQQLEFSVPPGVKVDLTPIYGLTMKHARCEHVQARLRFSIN

CN(C(=O)CCCOc1ccc2[nH]c(=O)ccc2c1)C1CCCCC1
inactive: activity change, negative = inhibition ([1]; at 38 µM (top of the series)) -11.1% | Potency [2] | activity change, negative = inhibition ([3]; at 38 µM (top of the series)) -14.2%

c1cc(CN2CCCCC2)cc(OCCCNc2nc3ccccc3s2)c1
active: Potency [2] 15.8 µM and 31.6 µM
inactive: activity change, negative = inhibition ([1]; at 38 µM (top of the series)) 6.03%

COc1cc(Cc2cnc(N)nc2N)cc(OC)c1OC
inactive: activity change, negative = inhibition ([1]; at 17.2 µM (top of the series)) 1.37% | activity change, negative = inhibition ([1]; at 38 µM (top of the series)) -4.63% | Potency [4] > 92 µM | Potency [5] > 92 µM | Potency [6] > 92 µM | Potency [7] > 92 µM | Potency [8] > 92 µM | Potency [9] > 92 µM | activity change, negative = inhibition ([3]; at 17.2 µM (top of the series)) -13.2% | activity change, negative = inhibition ([3]; at 38 µM (top of the series)) -9.42%

CN(C)C(=O)Oc1ccc[n+](C)c1
inactive: activity change, negative = inhibition ([1]; at 17.2 µM (top of the series)) 8.22% | activity change, negative = inhibition ([1]; at 38 µM (top of the series)) 9.9% | Potency [2]

O=C1NCN(c2ccccc2)C12CCN(CCCC(c1ccc(F)cc1)c1ccc(F)cc1)CC2
inactive: activity change, negative = inhibition ([1]; at 17.2 µM (top of the series)) -2.84% | activity change, negative = inhibition ([1]; at 38 µM (top of the series)) 1.17%
active: Potency [2] 12.6 µM

C#CCN(C)CCCOc1ccc(Cl)cc1Cl
active: Potency [2] 631 nM and 158 nM
inactive: activity change, negative = inhibition ([1]; at 17.2 µM (top of the series)) -12.7% | activity change, negative = inhibition ([1]; at 38 µM (top of the series)) -0.876% | activity change, negative = inhibition ([3]; at 17.2 µM (top of the series)) -4.25% | activity change, negative = inhibition ([3]; at 38 µM (top of the series)) -1.82%

CCN(CC)CC(=O)Nc1c(C)cccc1C
inactive: activity change, negative = inhibition ([1]; at 17.2 µM (top of the series)) 8.06% and 2.56% and 5.37% | activity change, negative = inhibition ([1]; at 38 µM (top of the series)) 19.9% | activity change, negative = inhibition ([3]; at 17.2 µM (top of the series)) -9.77% and 9.98% and -29.3% | activity change, negative = inhibition ([3]; at 38 µM (top of the series)) 0.823%

C[C@H](CS)C(=O)N1CCC[C@H]1C(=O)O
inactive: activity change, negative = inhibition ([1]; at 17.2 µM (top of the series)) -1.77% | activity change, negative = inhibition ([1]; at 38 µM (top of the series)) 3.53% | Potency [2] | activity change, negative = inhibition ([3]; at 17.2 µM (top of the series)) 2% | activity change, negative = inhibition ([3]; at 38 µM (top of the series)) -1.57%

C[N+](C)(C)CCOC(N)=O
inactive: activity change, negative = inhibition ([1]; at 38 µM (top of the series)) 21.2% | Potency [2]

CC(C)NNC(=O)c1ccncc1
inactive: activity change, negative = inhibition ([1]; at 17.2 µM (top of the series)) 5.09% | activity change, negative = inhibition ([1]; at 38 µM (top of the series)) -0.742% | Potency [2] | activity change, negative = inhibition ([3]; at 17.2 µM (top of the series)) -0.394% | activity change, negative = inhibition ([3]; at 38 µM (top of the series)) -0.596%

NC(=O)N1c2ccccc2C=Cc2ccccc21
inactive: activity change, negative = inhibition ([1]; at 17.2 µM (top of the series)) -5.62% and 13.4% | Potency [2] | Potency [4] > 92 µM | Potency [5] > 92 µM | Potency [6] > 92 µM | Potency [7] > 92 µM | Potency [8] > 92 µM | Potency [9] > 92 µM
